# Test results from PubChem BioAssay (Tox21).
# Inconclusive results are not listed. A call without a number means that no potency is given here. The source made the active and inactive calls. Calls come from the whole dose curve; as a rule, active = well fitted activation curve with a large enough effect in the signal ratio in the repeat runs (not every such curve was filed as active); inconclusive = weak or mixed curves; inactive = flat fitted curve, though single readings scatter; the % refers to the signal ratio. Peptide text beside a SMILES is read from it.
# Assay: p53 small molecule agonists, cell-based qHTS assay (AID 1963582)
# Conditions: HCT-116 p53RE-bla reporter, beta-lactamase FRET ratio, 16 h; series mostly up to 66 µM
# Excerpt: National Center for Advancing Translational Sciences [NCATS]
# Division of Preclinical Innovation [DPI]
# U.S. Environmental Protection Agency [EPA]
# National Institutes of Environmental Health Sciences [NIEHS]
# National Toxicology Program [NTP]
# U.S. Food and Drug Administration [FDA]
# p53, a tumor suppressor protein, is activated following cellular insult, including DNA damage and other cellular stresses. The activation of p53 regulates cell fate by inducing DNA repair, cell cycle arrest, apoptosis, or cellular senescence. The activation of p53, therefore, is a good indicator of DNA damage and other cellular stresses. […] The activation of the reporter gene under culture conditions can be detected by fluorescence intensity. This cell line was used to screen the Tox21 10K compound library in a 1536-well plate format and to identify agonists that activate the p53 signaling pathway.
# Tox21 Assay Protocol Summary:
# The p53RE-bla cells were dispensed at 4,000 cells/5 ul/well in 1536-well black wall/clear bottom plates using a Multidrop dispenser. After the assay plates were incubated at a 37 C/5% CO2 incubator for 5 hours, 23 nL of compounds dissolved in DMSO, positive controls or DMSO only was transferred to the assay plate by a pin tool. The plates were incubated at 37 C for 16 hours. After 1 uL of LiveBLAzerTM B/G FRET substrate was added using a Flying Reagent Dispenser, the plates were incubated at room temperature for 2 hours, and fluorescence intensity was measured by an Envision plate reader.
SMILES,Potency,activation
COCCOCC(OC)OC,inactive,
O=CN1CCOCC1,inactive,
CC(C)(C)C(=O)NCCCC(=O)O,inactive,
N[C@H]1CN(c2c(F)cc3c(=O)c(C(=O)O)cn(C4C[C@H]4F)c3c2Cl)CC12CC2 (stereo not given in full),inactive,
O=C(O)Cc1ccc(-c2ccccc2)cc1,inactive,
Cc1c(N)cccc1Cl,inactive,
CCN1CCCC1CNC(=O)c1cc(S(=O)(=O)CC)c(N)cc1OC (stereo not given),inactive,
CC[C@H](NC(=O)c1cc(F)ccc1NS(=O)(=O)c1cccc2cccnc12)c1ccccc1,inactive,
Cc1cc(OI)c(C(C)C)cc1-c1cc(C(C)C)c(OI)cc1C,inactive,
CCCCCCCCCCCBr,inactive,
C[C@H]1C[C@H]2[C@@H]3CCC4=CC(=O)C=C[C@]4(C)[C@H]3C(=O)C[C@]2(C)[C@@]1(O)C(=O)CO,inactive,
CCCCCCC(CO)CCCC (stereo not given),inactive,
CCOC(=O)C(=O)CCCCCCl,inactive,
Nc1ccc(C(=O)N2CC3CC(CN(Cc4ccccc4)C3)C2)cc1,inactive,
CCNC(=O)C(C)OC(=O)Nc1ccccc1 (stereo not given),inactive,
CC(C)(C)C1CCC(=O)CC1,inactive,
CC(=O)NCCCCCC(=O)O,inactive,
CCn1cc(C(=O)O)c(=O)c2cc(F)c(N3CCNC(C)C3)c(F)c21 (stereo not given),inactive,
COc1ccc(-n2nc(C(F)F)cc2-c2ccc(S(C)=O)cc2)cc1 (stereo not given),inactive,
O=C1[C@H]2CCCC[C@H]2C(=O)N1CCCCN1CCN(c2nsc3ccccc23)CC1,inactive,

SMILES,Potency,activation
C#CC(C)N(C)C(=O)Nc1ccc(Cl)cc1 (stereo not given),inactive,
c1cc[nH]c1,inactive,
CCOC(=O)c1c(N)sc2c1CCN(Cc1ccccc1)C2,inactive,
CCCOC(=O)c1ccc(N)cc1,inactive,
C=C[Si](C)(C)Cl,,0.341% [at 5.99 µM] (inactive)
Cc1nc(C2CCCCC2)c(-c2ccc(S(N)(=O)=O)c(F)c2)o1,inactive,
COc1cc2c(cc1OC)C(=O)CC2,inactive,
CC(CO)(CO)C(=O)O,inactive,
CCCCCCCCCCCCCCCCOS(=O)(=O)O,inactive,
O=C1O[C@@H]2[C@@H](O)[C@H](O)O[C@@H]2[C@H]1O,inactive,
CCCCCCCCCCOCC(O)CN (stereo not given),inactive,
CCc1cc(Cl)c(OC)c(C(=O)NC[C@@H]2CCCN2CC)c1O,inactive,
CCNc1nc(NC(C)(C)C)nc(OC)n1,inactive,
COc1ccc(-n2nc(CCC(=O)N(C)O)cc2-c2ccc(Cl)cc2)cc1,inactive,
CC(C)(O)c1ccc(CNC(=O)c2cccnc2Oc2ccc3nonc3c2)cc1,inactive,
COc1ccc(S(=O)(=O)N2c3ccc(Cl)cc3[C@@](O)(c3ccccc3Cl)[C@H]2C(=O)N2CCC[C@@H]2C(N)=O)cc1OC,inactive,
CC(=O)N[C@@H](CO)C(=O)N[C@@H](CC(=O)O)C(=O)N[C@@H](CCCCN)C(=O)N1CCC[C@H]1C(=O)O (Ac-SDKP-OH),inactive,
CC(N)CCCC(C)(C)O (stereo not given),inactive,
O=C(O)c1ccncc1,inactive,
NS(=O)(=O)c1cc2c(cc1C(F)(F)F)NCNS2(=O)=O,inactive,
